Assay results from PubChem BioAssay (NCATS).
Results filed as inconclusive are left out. Calls of active or inactive are those of the source. Calls come from the whole dose curve; as a rule, active = well fitted inhibition curve with a large enough effect; inconclusive = small, poorly fitted or top-dose-only effect; inactive = flat fitted curve, though single readings scatter.

Test: P-glycoprotein substrates identified in KB-8-5-11 adenocarcinoma cell line, qHTS therapeutic library screen (AID 1346987); note: nearly all actives have a fitted effect of over 65% in size
Conditions: KB-8-5-11 (P-gp overexpressing) viability, CellTiter-Glo, 72 h; series mostly up to 44.5 µM; activity change, negative = cytotoxicity: at the top concentration
How it was run: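 Steps: plate 500 KB-8-5-11 cells/well in DMEM + 10% FCS (colchicine removed); pin compounds in dose-response; incubate 72 h, 37 degree C, 5% CO2; add CellTiter-Glo, 5 min; read luminescence.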
% is set by controls: 0 for no effect and ±100 for the full control effect; potency is the fitted concentration of half-maximal effect.

SMILES	activity change, negative = cytotoxicity	Potency
CCCCCCCCCCCCCCCC(=O)OC[C@@H](O)[C@H]1OC[C@H](O)[C@H]1O	-6.55% (inactive)	–
Cc1cc(-c2ccc(N=Nc3c(S(=O)(=O)O)cc4cc(S(=O)(=O)O)cc(N)c4c3O)c(C)c2)ccc1N=Nc1c(S(=O)(=O)O)cc2cc(S(=O)(=O)O)cc(N)c2c1O	–	9.2 µM (active)
CCN1C(=O)NC(c2ccccc2)C1=O (stereo unspecified)	-1.31% [at 17.3 µM] (inactive)	–
Cc1nc(NS(=O)(=O)c2ccc(N)cc2)nc(C)c1Br	19.1% (inactive)	–
CCCCCCCCCc1ccc(OCCOCCO)cc1	–	4.61 µM (active)
O=C(NNCS(=O)(=O)O)c1ccncc1	-1.75% (inactive)	–
